Results taken from PubChem BioAssay (Tox21).
Records with an inconclusive call do not appear. The source made the active and inactive calls. Unless noted, calls follow the shape of the dose curve; as a rule, active = well fitted curve in the direction sought with a large enough effect in the repeat runs; inconclusive = weak or mixed curves; inactive = no such curve, though single readings can be large; an effect the other way counts as inactive or inconclusive.

Tests used:
[1] = qHTS assay to identify small molecule agonists of the peroxisome proliferator-activated receptor delta (PPARd) signaling pathway - cell viability counter screen (AID 743211); conditions: PPARd-bla HEK293H viability, CellTiter-Glo luminescence, 17 h; series mostly up to 62.6 µM; also: nearly all actives have a fitted effect of over 55% in size; also: potency is read from the fitted curve at half-maximal effect
Summary of the method: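 Multiplexed format: after the 2 h room-temperature LiveBLAzer B/G FRET step, CellTiter-Glo was added to the same wells. Luminescence after 30 min gave cell viability; compound exposure was 17 h at 37C.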

[2] = qHTS assay to identify small molecule antagonists of the peroxisome proliferator-activated receptor delta (PPARd) signaling pathway - cell viability counter screen (AID 743213); conditions: PPARd-bla HEK293H viability, CellTiter-Glo luminescence, 17 h; series mostly up to 62 µM; also: nearly all actives have a fitted effect of over 50% in size; also: potency is read from the fitted curve at half-maximal effect
Summary of the method: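 Agonist-stimulated (L165041, 300 nM final) HEK293H PPARd UAS-bla cells are exposed to compounds for 17 h at 37 C, and ATP-based luminescence (CellTiter-Glo) from the same wells reports cytotoxicity.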

[3] = qHTS assay to identify small molecule agonists of the farnesoid-X-receptor (FXR) signaling pathway - cell viability counter screen (AID 743218); conditions: FXR-bla HEK293T viability, CellTiter-Glo luminescence, 16 h; series mostly up to 62.6 µM; also: nearly all actives have a fitted effect of over 45% in size; also: potency is read from the fitted curve at half-maximal effect
Summary of the method: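 Luminescence from CellTiter-Glo, read after 30 min at RT, reports viability of GeneBLAzer FXR-UAS-bla HEK 293T cells treated 16 h with compounds in the wells used for the beta-lactamase reporter.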

[4] = target: Bile acid receptor (Homo sapiens) (UniProt Q96RI1); assay: qHTS assay to identify small molecule agonists of the farnesoid-X-receptor (FXR) signaling pathway (AID 743220; active = well fitted activation curve with a large enough effect in the signal ratio in the repeat runs, not every such curve was filed as active; the % refers to the signal ratio); conditions: HEK293T FXR-UAS-bla, beta-lactamase FRET ratio, 16 h; series mostly up to 62.6 µM
Summary of the method: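 FXR-UAS-bla HEK 293T cells carrying a UAS-driven beta-lactamase reporter were plated for 5 h at 37C/5% CO2, then exposed to DMSO-dissolved Tox21 10K compounds for 16 h at 37C. A LiveBLAzer B/G FRET substrate was loaded for 2 h at room temperature before fluorescence reading.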

[5] = qHTS assay to identify small molecule antagonists of the farnesoid-X-receptor (FXR) signaling pathway - cell viability counter screen (AID 743221; active = well fitted cell-killing curve with a large enough effect in the repeat runs, not every such curve was filed as active; also: nearly all actives have a fitted effect of over 50% in size); conditions: FXR-bla HEK293T viability, CellTiter-Glo luminescence, 16 h; series mostly up to 62.6 µM
Summary of the method: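 CellTiter-Glo, 30 min RT, luminescence; same wells as the LiveBLAzer FRET read. Cells: FXR-UAS-bla HEK 293T. Treatment: compound with chenodeoxycholic acid 50 uM final, 16 h at 37 C.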

[6] = target: Vitamin D3 receptor (Homo sapiens) (UniProt P11473); assay: qHTS assay to identify small molecule agonists of the vitamin D receptor (VDR) signaling pathway (AID 743222; calls by dose curve); conditions: HEK293T VDR-UAS-bla, beta-lactamase FRET ratio, 16 h; series mostly up to 63.5 µM
Summary of the method: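 Beta-lactamase reporter readout (LiveBLAzer B/G FRET, 2 h RT) in VDR-bla cells after 16 h compound treatment at 37C, 5% CO2; cells pre-incubated 4 h before pin transfer of DMSO solutions.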

[7] = target: Vitamin D3 receptor (Homo sapiens) (UniProt P11473); assay: qHTS assay to identify small molecule antagonists of the vitamin D receptor (VDR) signaling pathway (AID 743223; active = well fitted inhibition curve with a large enough effect in the signal ratio in the repeat runs, not every such curve was filed as active; the % refers to the signal ratio); conditions: VDR-UAS-bla HEK293T, beta-lactamase FRET ratio, 16 h; series mostly up to 61 µM
Summary of the method: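 After VDR-bla cells are plated and left 4 h at 37C, DMSO-dissolved compounds and 3 nM (final) calcitriol agonist are added. Incubation continues 16 h at 37C; FRET beta-lactamase substrate then develops 2 h at room temperature.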

[8] = target: Peroxisome proliferator-activated receptor delta (Homo sapiens) (UniProt Q03181); assay: qHTS assay to identify small molecule agonists of the peroxisome proliferator-activated receptor delta (PPARd) signaling pathway (AID 743212; calls by dose curve); conditions: HEK293H PPARd-UAS-bla, beta-lactamase FRET ratio, 17 h; series mostly up to 62.6 µM
Summary of the method: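 Read-out: beta-lactamase FRET fluorescence after 2 h room-temperature incubation with LiveBLAzer B/G substrate. Cells were HEK293H carrying a UAS-bla reporter for PPARd, treated at 37 C with DMSO-dissolved compounds.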

[9] = target: Peroxisome proliferator-activated receptor delta (Homo sapiens) (UniProt Q03181); assay: qHTS assay to identify small molecule antagonists of the peroxisome proliferator-activated receptor delta (PPARd) signaling pathway (AID 743215; active = well fitted inhibition curve with a large enough effect in the signal ratio in the repeat runs, not every such curve was filed as active; the % refers to the signal ratio); conditions: HEK293H PPARd-UAS-bla, beta-lactamase FRET ratio, antagonist, 17 h; series mostly up to 62 µM
Summary of the method: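 HEK293H GeneBLAzer PPARd UAS-bla reporter cells; cpd + L165041 300 nM final, 17 h 37 C; LiveBLAzer B/G FRET substrate 2 h RT; fluorescence intensity read-out. Antagonist mode.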

[10] = target: Bile acid receptor (Homo sapiens) (UniProt Q96RI1); assay: qHTS assay to identify small molecule antagonists of the farnesoid-X-receptor (FXR) signaling pathway (AID 743217; active = well fitted inhibition curve with a large enough effect in the signal ratio in the repeat runs, not every such curve was filed as active; the % refers to the signal ratio); conditions: HEK293T FXR-UAS-bla, beta-lactamase ratio, CDCA-stimulated, 16 h; series mostly up to 62.6 µM
Summary of the method: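 Read-out: beta-lactamase FRET fluorescence (LiveBLAzer B/G substrate, 2 h, room temperature) in GeneBLAzer FXR-UAS-bla HEK 293T cells. Compounds were co-dosed with 50 uM chenodeoxycholic acid (final) and incubated 16 h at 37 °C.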

Measured: Potency

Sequence of Bile acid receptor (Homo sapiens) (Q96RI1 whole entry, looked up): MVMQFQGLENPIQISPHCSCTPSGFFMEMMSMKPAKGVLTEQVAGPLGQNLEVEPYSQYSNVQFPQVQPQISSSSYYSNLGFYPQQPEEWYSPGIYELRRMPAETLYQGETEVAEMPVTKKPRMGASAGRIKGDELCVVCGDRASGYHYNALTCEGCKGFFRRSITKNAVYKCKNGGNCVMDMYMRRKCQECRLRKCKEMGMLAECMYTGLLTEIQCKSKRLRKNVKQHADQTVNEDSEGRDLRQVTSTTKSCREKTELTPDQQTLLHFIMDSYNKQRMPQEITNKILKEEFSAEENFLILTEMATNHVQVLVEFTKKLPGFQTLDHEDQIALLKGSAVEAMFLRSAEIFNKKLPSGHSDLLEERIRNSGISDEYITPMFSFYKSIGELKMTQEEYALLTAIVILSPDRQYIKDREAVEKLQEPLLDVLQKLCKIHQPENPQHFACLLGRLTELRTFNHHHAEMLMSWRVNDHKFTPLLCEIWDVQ
Sequence of Vitamin D3 receptor (Homo sapiens) (P11473 whole entry, looked up): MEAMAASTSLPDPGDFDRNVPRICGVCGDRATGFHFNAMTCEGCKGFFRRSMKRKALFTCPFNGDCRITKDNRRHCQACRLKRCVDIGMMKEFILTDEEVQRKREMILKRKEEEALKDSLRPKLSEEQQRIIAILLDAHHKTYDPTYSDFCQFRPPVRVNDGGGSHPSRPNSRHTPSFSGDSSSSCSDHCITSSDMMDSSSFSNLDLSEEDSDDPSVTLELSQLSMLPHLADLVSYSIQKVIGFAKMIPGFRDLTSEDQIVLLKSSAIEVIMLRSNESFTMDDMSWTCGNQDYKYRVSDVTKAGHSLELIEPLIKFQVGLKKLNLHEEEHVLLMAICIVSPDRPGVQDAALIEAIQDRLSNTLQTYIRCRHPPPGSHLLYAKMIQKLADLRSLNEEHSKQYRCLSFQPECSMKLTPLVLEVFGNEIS
Sequence of Peroxisome proliferator-activated receptor delta (Homo sapiens) (Q03181 whole entry, looked up): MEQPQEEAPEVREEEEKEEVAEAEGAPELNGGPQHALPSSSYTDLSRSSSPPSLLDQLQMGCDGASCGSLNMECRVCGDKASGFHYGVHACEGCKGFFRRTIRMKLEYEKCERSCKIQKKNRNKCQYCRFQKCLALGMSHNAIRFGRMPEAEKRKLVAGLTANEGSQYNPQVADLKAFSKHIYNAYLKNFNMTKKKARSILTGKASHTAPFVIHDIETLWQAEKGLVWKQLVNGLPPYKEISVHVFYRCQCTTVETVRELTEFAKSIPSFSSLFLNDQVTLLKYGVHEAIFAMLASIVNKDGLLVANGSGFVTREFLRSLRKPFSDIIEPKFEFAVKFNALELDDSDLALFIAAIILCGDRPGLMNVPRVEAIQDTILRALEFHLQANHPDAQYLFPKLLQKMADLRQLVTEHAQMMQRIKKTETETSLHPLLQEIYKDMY

CC1=C(CC(=O)O)c2cc(F)ccc2/C1=C\c1ccc(S(C)(=O)=O)cc1
inactive: [1] | [2] | [3]

CN1C(=O)CC(c2ccccc2)C1=O (stereo not given)
inactive: [1] | [2] | [3] | [4] | [5]

CC(C)CCCCCCc1ccc(OCCOCCO)cc1
inactive: [1] | [2] | [3] | [5] | [6]

ClC(Cl)Cl
inactive: [1] | [2] | [4] | [5] | [7]

NC(=O)NS(=O)(=O)c1ccc(Cl)cc1
not listed: [1] | [2] | [5]
inactive: all other assays above

c1ccc(CN(CC2=NCCN2)c2ccccc2)cc1
inactive: [2] | [5] | [6]

CCOC(=O)COc1ccc2c(c1)CC(NCC(O)c1cccc(Cl)c1)CC2 (stereo not given)
inactive: [2] | [9] | [3] | [5] | [7]

NS(=O)(=O)c1cc(-c2nn[nH]n2)c(NCc2cccs2)cc1Cl
inactive: [2] | [9] | [3] | [5] | [6] | [7]

CCCCC(=O)O[C@]1(C(=O)CO)[C@H](C)C[C@H]2[C@@H]3CCC4=CC(=O)C=C[C@]4(C)[C@@]3(F)[C@@H](O)C[C@@]21C
inactive: [1] | [3] | [6] | [7]

COc1ccc(Nc2ccc(OC)cc2)cc1
inactive: [1] | [3] | [4] | [5] | [6] | [7]

CCC(=O)O[C@]1(C(=O)SCF)[C@H](C)C[C@H]2[C@@H]3C[C@H](F)C4=CC(=O)C=C[C@]4(C)[C@@]3(F)[C@@H](O)C[C@@]21C
inactive: [1] | [9] | [5]

CC(C)c1ccccc1
inactive: [3] | [5] | [7]

CCCCCCCCc1ccc(S(=O)(=O)O)cc1
active: [1] 43.3 µM
inactive: [9] | [3] | [4] | [5] | [7]

CCCCCCCCCCCCOCCOS(=O)(=O)O
inactive: [3] | [6]

COc1cc2c(cc1N)oc1ccccc12
inactive: [9] | [10] | [5] | [7]

CCOc1ccc(NC(N)=O)cc1
inactive: [1] | [10] | [3] | [5]

CN(CCCN1c2ccccc2CCc2ccccc21)CC(=O)c1ccc(Cl)cc1
not listed: [1] | [4]
inactive: all other assays above

O=Cc1ccc(O)c(O)c1O
inactive: [3] | [5]

Cc1ccccc1C(=O)Nc1ccc(C(=O)N2CCCC(O)c3cc(Cl)ccc32)c(C)c1 (stereo not given)
inactive: [2] | [5] | [6]

Cc1nc(N)nc(N)c1-c1ccc(Cl)c(Cl)c1
inactive: [1] | [9]

O=C(O)c1ccccc1Nc1cc(Cl)ccc1C(=O)O
inactive: [3] | [5] | [6] | [7]

O=C1CCCCCCCCCCC(=O)OCCO1
inactive: [1] | [2] | [7]

CN1CCN(C2=Nc3ccccc3Oc3ccc(Cl)cc32)CC1
inactive: [1] | [9] | [7]

Cc1nc(-c2ccccn2)ncc1C(=O)Nn1cc(C)c2cc(F)ccc21
not listed: [1] | [4] | [9]
inactive: all other assays above

Cc1c[nH]c(=S)[nH]c1=O
active: [2] 55.1 µM
inactive: [8] | [3] | [5] | [7]

CC(C)O
inactive: [8] | [3] | [5] | [6] | [7]

C[C@@H](N)C(=O)O
inactive: [8] | [2] | [7]

CN(C)C(=O)NC1(c2ccccc2)CCN(CCC[C@]2(c3ccc(Cl)c(Cl)c3)CCCN(C(=O)c3ccccc3)C2)CC1
active: [1] 9.28 µM | [3] 11.7 µM
inactive: [9] | [6]

CCN(CC)CCOc1ccc(Cc2ccccc2)cc1
inactive: [9]

CCOC(=O)CS
not listed: [1] | [4]
inactive: all other assays above

CC(C)NC[C@@H](O)COc1cccc2ccccc12
inactive: [10] | [5] | [6] | [7]

Cc1cc2nc(N)sc2cc1C
inactive: [1] | [3] | [5] | [7]

CC[C@H]1CC[C@H](NCc2cc3c(cc2OC)[C@H]2C[C@H]2C(=O)N3C)[C@H](c2ccccc2)N1
inactive: [8] | [3]

CC1CN(c2ccccc2)NC1=O (stereo not given)
not listed: [1] | [4] | [7]
inactive: all other assays above

CCCOc1ccc2c(c1)CC[C@@H]1[C@@H]2CC[C@]2(C)C(OC)CC[C@@H]12 (stereo not given in full)
inactive: [2] | [9] | [3] | [6]

CCc1cc2cc(OC)c(OC)cc2c(Cc2ccccc2)n1
inactive: [1] | [9] | [4] | [5] | [6]

CCCCc1ccc2nc(NC(=O)OC)[nH]c2c1
inactive: [2] | [3] | [6]

OCC(CBr)(CBr)CBr
inactive: [1] | [9] | [5]

CCCCNC(=S)NCCCC
inactive: [2] | [3] | [5] | [6] | [7]

CCC(=O)c1ccc2c(c1)N(CCCN(C)C)c1ccccc1S2
active: [1] 29.8 µM
inactive: [4]

CN1CCN(C2=Nc3cc(F)ccc3Cc3ccccc32)CC1
not listed: [1] | [5] | [10]
inactive: all other assays above

NC1=NCC2c3ccccc3Cc3ccccc3N12 (stereo not given)
inactive: [1] | [2] | [7]

CCCCOc1cc(C(=O)NCCN(CC)CC)c2ccccc2n1
inactive: [3] | [5]
